IL-2 act = qHTS of IL-2 Activators; IL-2 activation reporter assay, cell-based qHTS; stimulated with anti-CD3/CD4/CD28 beads; in transgenic mouse T cells; activation, % (series mostly up to about 46 µM); actives 0.065% (n = 360,000); in the data active = activation above about 50%; inconclusive = mostly about 30% to 49%; also: 0% is about no effect
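Unstimulated transgenic mouse T cells, 750 per well, received compound and, after 60 minutes, anti-CD3/anti-CD4 bead plus anti-CD28 stimulation. EGFP and DsRed were quantified after 18 hours.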
Nrf2 block = Nrf2 qHTS screen for inhibitors; A549 ARE-Fluc reporter, luciferase luminescence, 18-24 h; AID 504444, 2011; actives 2.1% (n = 360,000); Potency, µM (doses to about 46 µM), without a hit: top-dose activity change, negative = inhibition, most hits filed as inhibitors; also: potency is read from the fitted curve at half-maximal effect; % is scaled to controls: 0 for no effect and ±100 for the full control effect; nearly all actives have a fitted effect of over 60% in size
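Nrf2 function is reported as luminescence of an ARE-controlled luciferase in A549 cells. Compounds were tested at several concentrations, and a CellTiter-Fluor read on the same wells flagged cytotoxicity.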
BRCA1 expr act = qHTS Assay to Identify Small Molecule Activators of BRCA1 Expression; Potency, µM (series often up to 46.1 µM), inactives show at the top dose activation, actives largely listed as activators; AID 624202, 2012; MCF7-BRCA1-FFLuc reporter, luminescence, 48 h; response scale: scaled: vehicle 0%, 10 µM genistein 100%; actives 1.1% (n = 380,000); also: potency is read from the fitted curve at half-maximal effect; nearly all actives have a fitted effect of over 80% in size
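First, MCF7-BRCA1-FFLuc cells (2000/well) attach for 2 h; next, compounds are pin-added and incubated 48 h at 37 °C; finally, luciferase reagent is added and luminescence read after 15 min.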
p53 reactivator = qHTS assay for re-activators of p53 using a Luc reporter; Potency, µM (top dose mostly 92.2 µM), inactives show at the top dose activity change, positive = activation, hits mostly activators; H1299 p53-A138V BP100-luciferase reporter, luminescence, 24 h; actives 0.063% (n = 320,000); AID 504706, 2011; also: potency is read from the fitted curve at half-maximal effect; % of control where 0% means no effect; nearly all actives have a fitted effect of over 45% in size
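p53-null H1299 cells stably carrying temperature-sensitive p53-A138V and a BP100-luciferase reporter were pinned with compounds (4-point, 1:5 series) and held 24 hrs at 37 deg C. Luminescence was read 10 min after detection reagent.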
A549 viability = Nrf2 qHTS screen for inhibitors: counterscreen for cytotoxicity. actives 0.16% (n = 390,000). Potency, µM (doses to about 46 µM), inactives show at the highest dose activity change, negative = cytotoxicity, most hits filed as inhibitors. A549 ARE-Fluc cells, CellTiter-Fluor viability, 18-24 h; also: potency is read from the fitted curve at half-maximal effect; % is scaled to controls: 0 for no effect and ±100 for the full control effect
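A549 ARE-Fluc cells in 5% FBS OPTI-MEM, 5000 cells/well, rested 2 h then exposed to compounds in concentration-response for 18-24 h at 37 °C. Viability by CellTiter-Fluor fluorescence (Ex 405/Em 525) after 30 min; luciferase luminescence (BugLite, 15 min, RT) read afterwards.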
Nrf2 activator = qHTS of Nrf2 Activators | actives 0.31% (n = 410,000) | AREc32 ARE-luciferase reporter (MCF7-derived line), luminescence, 24 h | Potency, µM (highest dose often 46.1 µM), without a hit: at the highest dose activation, most hits filed as activators; also: potency is read from the fitted curve at half-maximal effect; % of control where 0% means no effect; nearly all actives have a fitted effect of over 65% in size
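AREc32_Fluc, 1000 cells/well, OPTI-MEM + 5% FBS, o/n 37 deg C 5% CO2; 23 nL cpd by pin tool, 24 hr; Steady-Glo 30 min RT, luminescence.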
Starred values were filed as active, the others as inactive; ? = inconclusive; . = no result shown. Shown are actives, neighbours in structure and some others; about 3.2% of the full set was active somewhere. Unless noted, calls follow the shape of the dose curve; as a rule, active = well fitted curve in the direction sought with a large enough effect; inconclusive = small, poorly fitted or top-dose-only effect, or another doubt; inactive = no such curve, though single readings can be large; an effect the other way counts as inactive or inconclusive.

SMILES	IL-2 act	Nrf2 block	BRCA1 expr act	p53 reactivator	A549 viability	Nrf2 activator
O=C(Nc1cccc(S(=O)(=O)Nc2ccccc2Cl)c1)c1ccc(Cl)nc1	0	5.2µM*	-46%	-2%	-15%	-1%
CC(C)(C)OC(=O)NCC(=O)NNC(=O)c1cc2ccccc2[nH]1	.	4%	.	.	2%	.
CCOc1ccc(NCc2cc3cc(OC)ccc3[nH]c2=O)cc1	-2	26µM*	0%	0%	-12%	0%
Cc1ccccc1CC1(CO)CCCN(C(=O)c2cc(Cl)ccc2F)C1 (stereo unspecified)	0	12µM*	-20%	-4%	-9%	0%
O=S(=O)(c1ccc(F)cc1)N1CCN(CCOc2ccccc2)CC1	-1	-3%	-38%	-4%	-4%	0%
O=C(Nc1ccc(S(=O)(=O)N2CCCC2)cc1)c1ccc(Cl)nc1	-2	?	-22%	-4%	1%	1%
COc1ccc(Cc2nc(-c3ccc(-n4cccc4)cc3)no2)cc1	-1	?	11%	12%	7%	-1%
COc1ccc(CCc2nnc(CCC(=O)N(C)Cc3ccnc4ccccc34)o2)cc1	-4	21µM*	-1%	5%	?	4%
COc1cc(CN2CCN(Cc3ccc([N+](=O)[O-])cc3)CC2)c([N+](=O)[O-])cc1OC	-4	21µM*	-31%	1%	-4%	3%
CCCCCCC[n+]1c(/C=C/c2ccc(N(C)C)cc2)sc2ccccc21	.	.	-12%	.	.	.
C=CCOc1c(Br)cc(CNc2ccc(NC(=O)CCC)cc2)cc1OCC	0	15µM*	-32%	4%	-17%	3%
Cc1ccc(C)c(S(=O)(=O)C(C#N)c2nc3ccccc3nc2N2CC(C)OC(C)C2)c1 (stereo unspecified)	-2	13µM*	-77%	10%	.	-1%
CC(=O)Oc1ccc(-c2cc3c(OC(C)=O)cc(OC(C)=O)cc3oc2=O)cc1	-1	-25%	6%	.	?	5%
CCc1ccc(S(=O)(=O)c2cn(Cc3ccccc3)c3cc(F)c(F)cc3c2=O)cc1	.	1%	.	.	3%	1%
COc1ccc(CCc2c[nH]c(=O)c3cncnc23)cc1OC	.	-6%	6%	.	2%	.
Cc1oc(-c2cc(F)ccc2F)nc1CN1CCC(C(=O)N2CCOCC2)CC1	-1	9%	-2%	0%	-7%	1%
C=CCn1c(SCC(=O)Nc2sccc2C(N)=O)nc2sc(CC)cc2c1=O	-1	15µM*	-74%	-5%	?	15%
CSc1ncc(Cl)c(C(=O)Nc2ccc(S(=O)(=O)N3CCC(C)CC3)cc2)n1	.	21µM*	.	.	-9%	0%
N#C/C(=C\c1ccc(OCc2ccc(Br)cc2)cc1)C(=O)Nc1cccc(C(=O)O)c1	0	1%	7.1µM*	?	-8%	3%
O=C(N/C(=C/c1cccc(Br)c1)c1nc(=S)[nH][nH]1)c1ccccc1	-5	5%	-27%	6%	-3%	?
O=[N+]([O-])c1nn(-c2ccc3c(c2)OCCO3)n(O)c1=NCCC1=CCCCC1	1	?	4.5µM*	26%	-21%	4%
CC(=NNC(=S)N1CCCC1)c1ccccn1	-4	.	-55%	.	.	?
O=C(C[C@H]1C[C@H](C(=O)N2CCCCC2)[C@@]2(CCc3ccccc3)c3[nH]c4ccc(Cl)cc4c3CCN2C1=O)NCCC1=CCCCC1	1	1%	-1%	2%	2%	1%
O=C(Nc1ccc2nn(-c3ccccc3)nc2c1)c1cccs1	-1	3%	4.5µM*	4%	-8%	4%
Cc1ccc(Cc2nc3ccccc3nc2SCC(=O)NCCC(C)C)cc1	.	.	2%	.	2%	0%

Screening results deposited in PubChem BioAssay by National Center for Advancing Translational Sciences (NCATS).
